# Measurements: PubChem BioAssay (NCATS)
# Results filed as inconclusive are left out. A call without a number means that no potency is given here. The source made the active and inactive calls. Unless noted, the call rests on the fitted dose curve; in most records, active means well fitted curve in the direction sought with a large enough effect; inconclusive means small, poorly fitted or top-dose-only effect, or another doubt; inactive means no such curve, though single readings can be large; an effect the other way counts as inactive or inconclusive.
# Tests used:
# [1] = Confirmation and Secondary Assay for Modulators of Hemoglobin Beta Chain Splicing at IVS2 654 locus (AID 910)
# Procedure, shortened: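 HeLa cells stably carrying EGFP interrupted by mutant beta-globin IVS2-654 intron (CMV-driven) were treated with compound for 2 days at 37C; corrected splicing was scored as total peak GFP intensity per well (488 nm excitation, 500-520 nm emission).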
# [2] = Confirmation and Secondary Assay for Modulators of Hemoglobin Beta Chain Splicing at IVS2 705 locus (AID 930);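 further: HeLa cells stably expressing the EGFP-705 splicing reporter; GFP fluorescence per well restored by corrected splicing of the IVS2-705 intron in EGFP; series mostly up to about 46 µM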
# Procedure, shortened: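 Read-out: total peak GFP fluorescence per well (488 nm excitation, 500-520 nm emission) by laser-scanning cytometry. Cells: HeLa EGFP-705 splicing reporter, 2 days compound exposure in Optimem/2% FCS.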
# [3] = molecular target: Ubiquitin carboxyl-terminal hydrolase 1 (Homo sapiens) (UniProt O94782); assay: Inhibitors of USP1/UAF1: Pilot qHTS (AID 504865);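 further: rhodamine fluorescence freed from ubiquitin-rhodamine substrate followed over time; top concentration of the series differs between compounds; nearly all actives have a fitted effect of over 35% in size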
# Procedure, shortened: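 USP1/UAF1 complex at 1 nM preincubated 15 min at room temperature with compound, then Ub-Rho substrate added at 150 nM final. Fluorescence (480/540 nm) read kinetically in 50 mM HEPES pH 7.8, 0.5 mM EDTA, 1 mM TCEP, 0.1 mg/ml BSA, 0.01% Tween-20.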
# [4] = qHTS for Inhibitors of the Functional Ribonucleoprotein Complex (vRNP) of Lassa (LASV) Arenavirus: LASV Primary Screen - GLuc reporter signal (AID 1347082; calls by dose curve; tested in HEK293 reporter line; further: series mostly up to about 57 µM; nearly all actives have a fitted effect of over 60% in size)
# [5] = qHTS for Inhibitors of the Functional Ribonucleoprotein Complex (vRNP) of Lassa (LASV) Arenavirus: Viability assay - alamar blue signal for LASV Primary Screen (AID 1347083; calls by dose curve; tested in HEK293 reporter line; further: series mostly up to about 57 µM; nearly all actives have a fitted effect of over 80% in size)
# [6] = qHTS for Inhibitors of the Functional Ribonucleoprotein Complex (vRNP) of Lymphocytic Choriomeningitis Arenaviruses (LCMV): Viability assay - alamar blue signal for LCMV Primary Screen (AID 1347085; calls by dose curve; tested in HEK293 reporter line; further: series mostly up to about 57 µM; nearly all actives have a fitted effect of over 80% in size)
# [7] = molecular target: Nucleoprotein (Lymphocytic choriomeningitis virus (strain Armstrong)) (UniProt P09992); assay: qHTS for Inhibitors of the Functional Ribonucleoprotein Complex (vRNP) of Lymphocytic Choriomeningitis Arenaviruses (LCMV): LCMV Primary Screen - GLuc reporter signal (AID 1347086; calls by dose curve; further: series mostly up to about 57 µM; nearly all actives have a fitted effect of over 70% in size)
# [8] = molecular target: Alpha-galactosidase (Coffea arabica) (UniProt Q42656); assay: Counterscreen for Glucocerebrosidase Inhibitors: qHTS Assay for Coffee Bean alpha-Galactosidase at pH 4.5 (AID 957); further: series mostly up to about 77 µM
# Procedure, shortened: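 Fluorogenic read-out: 4-methylumbelliferone at Ex 365/Em 440 nm after NaOH/glycine stop (pH 10). Enzyme 2 nM, 4-MU-alpha-galactoside 80 uM, citrate buffer pH 4.5, 20 min RT; normalized to no-enzyme and enzyme controls.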
# [9] = molecular target: Alpha-galactosidase (Coffea arabica) (UniProt Q42656); assay: Counterscreen for Glucocerebrosidase Inhibitors: qHTS Assay for Coffee Bean alpha-Galactosidase at pH 5.9 (AID 998)
# Procedure, shortened: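 In 50 mM citric acid pH 5.9 with 0.005% Tween-20, coffee bean enzyme hydrolyses 80 uM 4-MU alpha-D-galactopyranoside over 20 min at RT. Activity is normalized to controls; AC50 comes from Hill-modelled concentration-response data.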
# [10] = Inducers of the Endoplasmic Reticulum Stress Response (ERSR) in human glioma: Validation (AID 504836)
# Procedure, shortened: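 Stably transfected U87-MG human glioma cells carrying a GRP78-based luminescent sensor were seeded at 1000 cells/well, pin-dosed with compounds and incubated 16 h. Luciferase reagent was then added, and end-point luminescence was read after 10 min at room temperature.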
# [11] = molecular target: Bile acid receptor (Homo sapiens) (UniProt Q96RI1); assay: qHTS assay for small molecule agonists of farnesoid X receptor signaling (AID 588527; calls by dose curve; further: series mostly up to about 77 µM); conditions: HEK293T FXR-UAS-bla, beta-lactamase ratio, 16 h; activation: stronger effect = higher value
# Procedure, shortened: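 Quantitative HTS used FXR-UAS-bla HEK293T cells with 16 h compound incubation at 37 C. EC50 values came from concentration-response curves normalized to chenodeoxycholic acid.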
# [12] = molecular target: Estrogen receptor (Homo sapiens) (UniProt P03372); assay: qHTS assay for small molecule antagonists of estrogen receptor alpha signaling (AID 588513; active means well fitted curve in the direction sought with a large enough effect in the signal ratio, with a control signal flat, not every such curve was filed as active; the % refers to the signal ratio)
# Procedure, shortened: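 ER-alpha-UAS-bla GripTite HEK 293 cells in 2% charcoal/dextran-treated FBS medium; compounds titrated (1:2, duplicate), then stimulated with 0.5 nM 17-beta-estradiol for 18 h at 37C. CCF4 beta-lactamase fluorescence; Hill-fit IC50 and efficacy.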
# [13] = molecular target: Estrogen receptor (Homo sapiens) (UniProt P03372); assay: qHTS assay for small molecule agonists of estrogen receptor alpha signaling (AID 588514; calls by dose curve; further: nearly all actives have a fitted effect of over 70% in size)
# Procedure, shortened: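 Read-out: CCF4 fluorescence from a beta-lactamase reporter in ER-alpha-UAS-bla HEK 293 cells after 18 hrs of compound exposure at 37 C. Normalized to 20 nM 17-beta-estradiol (100%) and DMSO (0%).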
# [14] = molecular target: Glucocorticoid receptor (Homo sapiens) (UniProt P04150); assay: qHTS assay for small molecule agonists of glucocorticoid receptor signaling (AID 588532; active means well fitted curve in the direction sought with a large enough effect in the signal ratio, with a control signal flat; the % refers to the signal ratio); conditions: HeLa MMTV-bla, beta-lactamase ratio, agonist, 18 h; stronger effect = higher value; percent of dexamethasone control, DMSO zero
# Procedure, shortened: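 MMTV-bla HeLa, beta-lactamase reporter; medium with 1% charcoal/dextran-stripped FBS; cpds up to 92 uM, 18 h, 37 C; CCF4 readout 460/530 nm; Hill fit → EC50, efficacy vs 0.1 uM dexamethasone = 100%.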
# [15] = molecular target: Glucocorticoid receptor (Homo sapiens) (UniProt P04150); assay: qHTS assay for small molecule antagonists of glucocorticoid receptor signaling (AID 588533; active means well fitted inhibition curve with a large enough effect in the signal ratio, with a control signal flat, not every such curve was filed as active; the % refers to the signal ratio;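 further: cells stimulated with 2 nM dexamethasone as agonist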)
# Procedure, shortened: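 Antagonist-mode qHTS: compound titrations added to GRE-bla HeLa cells, then dexamethasone 2 nM final; 18 h, 37 C. CCF4 FRET fluorescence normalized to dexamethasone and DMSO; IC50 from Hill fit.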
# [16] = molecular target: Peroxisome proliferator-activated receptor delta (Homo sapiens) (UniProt Q03181); assay: qHTS assay for small molecule agonists of peroxisome proliferator-activated receptor delta signaling (AID 588534; calls by dose curve)
# Procedure, shortened: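 Titration series tested in agonist mode on beta-lactamase reporter cells; 18 hrs at 37 C after a 5 hr pre-incubation. Readout: CCF4 fluorescence, 2 hrs RT. Hill equation gives EC50 and maximal response.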
# [17] = qHTS assay for small molecule antagonists of peroxisome proliferator-activated receptor delta signaling (AID 588535; active means well fitted inhibition curve with a large enough effect in the signal ratio, with a control signal flat, not every such curve was filed as active; the % refers to the signal ratio;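 on max response: cells co-treated with a PPAR-delta agonist as stimulator during compound exposure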); conditions: HEK293T PPARd-UAS-bla, beta-lactamase FRET ratio, 18 h; 460 nm channel
# Procedure, shortened: (§1)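 Compounds tested in titration on PPAR-delta-UAS-bla HEK293T cells grown in charcoal/dextran-stripped serum (2%); beta-lactamase activity read via CCF4 emission at 460 and 530 nm.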
# [18] = molecular target: Peroxisome proliferator-activated receptor delta (Homo sapiens) (UniProt Q03181); assay: as above
# Procedure, shortened: as §1
# [19] = molecular target: Peroxisome proliferator-activated receptor gamma (Homo sapiens) (UniProt P37231); assay: qHTS assay for small molecule agonists of peroxisome proliferator-activated receptor gamma signaling (AID 588536; active means well fitted curve in the direction sought with a large enough effect in the signal ratio, with a control signal flat, not every such curve was filed as active; the % refers to the signal ratio)
# Procedure, shortened: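 Using GeneBLAzer HEK293 cells, response was quantified by CCF4 fluorescence and normalized between basal DMSO (0%) and rosiglitazone 2 uM (100%); curves yielded half-maximal stimulation concentration and efficacy.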
# [20] = qHTS assay for small molecule agonists of retinoid X receptor alpha signaling (AID 588544; calls by dose curve); conditions: HEK293T RXRa-UAS-bla, beta-lactamase reporter, 18 h; 530 nm emission
# [21] = molecular target: Retinoic acid receptor RXR-alpha (Homo sapiens) (UniProt P19793); assay: as above
# [22] = molecular target: Thyroid hormone receptor beta (Homo sapiens) (UniProt P10828); assay: qHTS assay for small molecule agonists of thyroid hormone receptor beta signaling (AID 588545; calls by dose curve)
# Procedure, shortened: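 TR-UAS-bla GripTite HEK 293 cells (2500/well, medium with 2% charcoal/dextran FBS) were treated in agonist mode for 18 h at 37 C, titrated. Beta-lactamase was read by CCF4 ratio after 2 h; normalized to 10 nM T3 (100%) and DMSO, Hill-fitted for EC50 and efficacy.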
# [23] = qHTS assay for small molecule antagonists of retinoid X receptor alpha signaling (AID 588546; active means well fitted inhibition curve with a large enough effect in the signal ratio, with a control signal flat, not every such curve was filed as active; the % refers to the signal ratio;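 further: cells stimulated with 9-cis-retinoic acid as agonist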); conditions: HEK293T RXRa-UAS-bla, beta-lactamase ratio, antagonist mode; measured here: W530 green channel, cytotoxicity proxy
# Procedure, shortened: (§2)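 Beta-lactamase reporter inhibition, read as CCF4 fluorescence ratio (ex 405, em 460/530 nm) after 2 h at RT. HEK293T UAS-bla cells, 2500/well, were stimulated with 9-cis-RA at 500 or 100 nM final alongside test compound for 18 h at 37 C.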
# [24] = molecular target: Retinoic acid receptor RXR-alpha (Homo sapiens) (UniProt P19793); assay: as above; conditions: HEK293T RXRa-UAS-bla, beta-lactamase ratio, antagonist mode
# Procedure, shortened: as §2
# [25] = molecular target: Thyroid hormone receptor beta (Homo sapiens) (UniProt P10828); assay: qHTS assay for small molecule antagonists of thyroid hormone receptor beta signaling (AID 588547; active means well fitted inhibition curve with a large enough effect in the signal ratio, with a control signal flat, not every such curve was filed as active; the % refers to the signal ratio;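 further: cells stimulated with 0.4 nM T3 agonist during compound exposure; series mostly up to about 77 µM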); conditions: TR-UAS-bla HEK293, beta-lactamase ratio, antagonist mode, 18 h
# Procedure, shortened: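 TR-UAS-bla GripTite HEK293 cells in 2% charcoal/dextran FBS medium were preincubated 4 h at 37 C, given compound (0.59 nM to 92 uM) plus 0.4 nM T3 (final) for 18 h, then CCF4 for 2 h at RT; Hill fit gave IC50.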
# [26] = qHTS assay for small molecule agonists of the antioxidant response element (ARE) signaling pathway (AID 651741; active means well fitted activation curve with a large enough effect in the signal ratio; the % refers to the signal ratio)
# Procedure, shortened: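 Beta-lactamase reporter expression driven by the antioxidant response element in HepG2 cells was detected by fluorescence with LiveBLAzer B/G FRET substrate (2 h, room temperature) following 16 h compound treatment at 37 C.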
# [27] = qHTS assay for small molecule activators of the p53 signaling pathway (AID 651743; active means well fitted activation curve with a large enough effect in the signal ratio, not every such curve was filed as active; the % refers to the signal ratio; further: series mostly up to about 92 µM); conditions: HCT-116 p53RE-bla, beta-lactamase FRET ratio, 16 h; activation: stronger effect = higher value
# Procedure, shortened: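 Here HCT-116 cells with an integrated p53-responsive beta-lactamase gene were incubated with compounds (16 hours, 37 C) after a 5-hour plating period; beta-lactamase activity was detected as fluorescence intensity via B/G FRET substrate.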
# [28] = qHTS assay for environmental chemicals that activate the Aryl hydrocarbon Receptor (AhR) signaling pathway (AID 651777); conditions: 1A2-DRE human hepatoma cells, luciferase, 24 h; activation: stronger effect = higher value; further: nearly all actives have a fitted effect of over 15% in size
# Procedure, shortened: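 Luminescence read-out: One-Glo added for 30 min at RT after 24 hr compound treatment (37 C, 5% CO2) of human hepatoma cells expressing a DRE/CYP1A2 promoter–luciferase reporter; increased signal indicates AhR activation.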
# [29] = molecular target: Peroxisome proliferator-activated receptor alpha (Homo sapiens) (UniProt Q07869); assay: qHTS assay for small molecule agonists of the peroxisome proliferator-activated receptor alpha (PPARalpha) signaling pathway (AID 651778); conditions: PathHunter PPARalpha complementation, chemiluminescence, 6 h; stronger effect = higher value
# Procedure, shortened: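 Cells plated at 2,000/well and held overnight at 37 C, 5% CO2, then compound added by pin tool for 6 hr; after PathHunter detection reagent and 60 min at room temperature, chemiluminescence from enzyme complementation was read.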
# [30] = qHTS assay for small molecule agonists of the antioxidant response element (ARE) signaling pathway measured by Nrf2-dependant transcriptional activity (AID 720636; active means well fitted curve in the direction sought with a large enough effect in the repeat runs; an effect the other way counts as inactive or inconclusive)
# Procedure, shortened: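 HepG2 ARE-luc reporter line, 1% dialyzed FBS; 6 hr attachment at 37 C, compound pinned in, 16 hr at 37 C/5% CO2; ONE-Glo, 30 min RT, luminescence read.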
# [31] = qHTS assay for small molecule agonists of the antioxidant response element (ARE) signaling pathway measured by Nrf2-dependant transcriptional activity - cell viability counter screen (AID 720653; active means well fitted curve in the direction sought with a large enough effect in the repeat runs; an effect the other way counts as inactive or inconclusive); conditions: ARE-bla HepG2 viability, CellTiter-Glo ATP luminescence, 16 h; max response: stronger effect = lower value
# Procedure, shortened: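 ARE-bla HepG2 cells (2,000/well) rested 5 hrs at 37C/5% CO2, then exposed to compounds in DMSO for 16 hrs. Viability was read in the same wells as intracellular ATP by luminescence, 30 min at room temperature after reagent addition.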
# [32] = qHTS assay for cell viability of HEK293 cells (AID 743288); conditions: ATP luminescence (CellTiter-Glo), 18 h; max response: stronger effect = lower value; further: nearly all actives have a fitted effect of over 50% in size
# Procedure, shortened: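 Steps: plate 2,000 parental HEK293 cells per well; incubate ≥5 h, 37 C; add compounds in DMSO; incubate 18 h, 37 C; add CellTiter-Glo; wait 30 min at room temperature; read luminescence.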
# [33] = qHTS assay for cell viability of the p53RE-bla HCT-116 cell line (AID 743292); further: nearly all actives have a fitted effect of over 55% in size
# Procedure, shortened: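 Luminescent ATP quantitation (CellTiter-Glo) served as the viability read-out; reagent was added after 16 h compound exposure at 37 C and read after 30 min at room temperature. Cells: p53RE-bla HCT-116, 4,000 per well.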
# [34] = molecular target: Nuclear receptor subfamily 1 group I member 2 (Rattus norvegicus) (UniProt Q9R1A7); assay: qHTS assay for small molecule activators of the rat pregnane X receptor (rPXR) signaling pathway (AID 651751; call rule not given here); conditions: rPXR reporter cells, luciferase (One-Glo), 24 h
# [35] = qHTS assay for small molecule activators of the human pregnane X receptor (PXR) signaling pathway (AID 720659; call rule not given here)
# Sequence of Alpha-galactosidase (Coffea arabica) (Q42656 whole entry, looked up): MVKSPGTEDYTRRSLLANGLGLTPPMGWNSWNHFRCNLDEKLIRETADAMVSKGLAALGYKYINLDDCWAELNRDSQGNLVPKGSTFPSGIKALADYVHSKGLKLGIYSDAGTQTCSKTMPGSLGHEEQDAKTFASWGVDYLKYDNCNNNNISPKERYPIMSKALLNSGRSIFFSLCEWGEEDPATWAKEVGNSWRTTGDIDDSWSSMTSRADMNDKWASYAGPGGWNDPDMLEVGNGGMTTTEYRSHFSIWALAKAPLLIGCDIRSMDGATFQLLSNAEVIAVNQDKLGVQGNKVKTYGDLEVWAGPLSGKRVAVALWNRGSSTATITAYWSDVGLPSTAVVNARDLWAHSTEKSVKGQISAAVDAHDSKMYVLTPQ
# Sequence of Nucleoprotein (Lymphocytic choriomeningitis virus (strain Armstrong)) (P09992 whole entry, looked up): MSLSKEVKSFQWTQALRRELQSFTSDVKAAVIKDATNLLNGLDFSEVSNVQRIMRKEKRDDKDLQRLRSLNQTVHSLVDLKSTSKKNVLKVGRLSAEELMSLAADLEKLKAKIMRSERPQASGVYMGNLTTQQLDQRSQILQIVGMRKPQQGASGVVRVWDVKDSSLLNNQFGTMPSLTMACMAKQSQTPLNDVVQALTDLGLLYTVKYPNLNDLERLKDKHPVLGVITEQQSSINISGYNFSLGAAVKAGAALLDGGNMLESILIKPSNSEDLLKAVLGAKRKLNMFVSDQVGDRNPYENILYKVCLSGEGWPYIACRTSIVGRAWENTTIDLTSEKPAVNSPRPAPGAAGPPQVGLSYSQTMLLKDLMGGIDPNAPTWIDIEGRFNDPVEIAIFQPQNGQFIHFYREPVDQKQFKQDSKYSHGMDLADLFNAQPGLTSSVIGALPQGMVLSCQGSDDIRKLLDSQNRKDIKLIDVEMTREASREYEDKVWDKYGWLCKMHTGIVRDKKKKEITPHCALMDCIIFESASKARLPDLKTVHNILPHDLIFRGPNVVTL
# Sequence of Thyroid hormone receptor beta (Homo sapiens) (P10828 whole entry, looked up): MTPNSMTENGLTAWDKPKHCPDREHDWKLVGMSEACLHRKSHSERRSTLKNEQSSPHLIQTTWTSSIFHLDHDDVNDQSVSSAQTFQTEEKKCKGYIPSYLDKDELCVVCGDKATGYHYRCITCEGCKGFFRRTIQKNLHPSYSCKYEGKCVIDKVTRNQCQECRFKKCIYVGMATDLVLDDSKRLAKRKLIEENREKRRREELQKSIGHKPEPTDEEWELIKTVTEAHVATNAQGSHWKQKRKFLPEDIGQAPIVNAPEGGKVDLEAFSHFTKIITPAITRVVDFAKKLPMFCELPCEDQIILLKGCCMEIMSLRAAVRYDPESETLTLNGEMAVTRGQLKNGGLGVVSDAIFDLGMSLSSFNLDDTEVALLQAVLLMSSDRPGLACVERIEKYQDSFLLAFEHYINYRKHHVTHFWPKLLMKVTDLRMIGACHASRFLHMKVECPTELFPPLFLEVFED
# Sequence of Estrogen receptor (Homo sapiens) (P03372 whole entry, looked up): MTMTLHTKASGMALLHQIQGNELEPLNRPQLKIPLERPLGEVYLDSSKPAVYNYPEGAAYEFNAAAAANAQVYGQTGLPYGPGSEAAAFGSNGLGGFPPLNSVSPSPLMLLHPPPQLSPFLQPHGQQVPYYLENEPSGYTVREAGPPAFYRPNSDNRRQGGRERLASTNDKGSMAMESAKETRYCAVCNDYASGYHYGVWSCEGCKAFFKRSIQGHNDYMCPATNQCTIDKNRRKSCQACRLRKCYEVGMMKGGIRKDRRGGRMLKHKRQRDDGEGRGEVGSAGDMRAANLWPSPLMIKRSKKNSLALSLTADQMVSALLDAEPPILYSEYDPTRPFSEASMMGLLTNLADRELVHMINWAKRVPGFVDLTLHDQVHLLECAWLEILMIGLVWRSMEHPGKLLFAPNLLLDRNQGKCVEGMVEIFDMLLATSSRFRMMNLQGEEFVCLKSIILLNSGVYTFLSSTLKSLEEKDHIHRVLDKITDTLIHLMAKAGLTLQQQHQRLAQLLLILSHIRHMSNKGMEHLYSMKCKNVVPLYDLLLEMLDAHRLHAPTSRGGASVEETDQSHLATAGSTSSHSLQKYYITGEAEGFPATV
# Sequence of Glucocorticoid receptor (Homo sapiens) (P04150 whole entry, looked up): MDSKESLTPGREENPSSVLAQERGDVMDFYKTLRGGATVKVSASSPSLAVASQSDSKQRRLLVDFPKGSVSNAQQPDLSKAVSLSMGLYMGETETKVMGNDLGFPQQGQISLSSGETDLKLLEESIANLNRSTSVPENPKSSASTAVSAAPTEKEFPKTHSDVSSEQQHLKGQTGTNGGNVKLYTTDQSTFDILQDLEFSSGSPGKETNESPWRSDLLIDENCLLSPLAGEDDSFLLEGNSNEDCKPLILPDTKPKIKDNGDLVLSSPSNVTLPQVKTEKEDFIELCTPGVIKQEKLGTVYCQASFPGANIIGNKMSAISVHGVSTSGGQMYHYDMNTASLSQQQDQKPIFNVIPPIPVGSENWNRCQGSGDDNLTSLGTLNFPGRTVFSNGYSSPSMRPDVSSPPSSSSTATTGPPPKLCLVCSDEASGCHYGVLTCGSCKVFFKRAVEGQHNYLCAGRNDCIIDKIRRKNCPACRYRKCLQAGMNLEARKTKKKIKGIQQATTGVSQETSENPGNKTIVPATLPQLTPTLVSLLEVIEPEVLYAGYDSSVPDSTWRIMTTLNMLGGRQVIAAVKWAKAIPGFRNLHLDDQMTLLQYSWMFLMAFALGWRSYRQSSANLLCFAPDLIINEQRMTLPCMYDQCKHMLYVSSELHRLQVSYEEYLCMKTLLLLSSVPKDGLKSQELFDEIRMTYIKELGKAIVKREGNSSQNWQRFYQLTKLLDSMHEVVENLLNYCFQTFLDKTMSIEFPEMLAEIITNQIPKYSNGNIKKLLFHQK
# Sequence of Peroxisome proliferator-activated receptor delta (Homo sapiens) (Q03181 whole entry, looked up): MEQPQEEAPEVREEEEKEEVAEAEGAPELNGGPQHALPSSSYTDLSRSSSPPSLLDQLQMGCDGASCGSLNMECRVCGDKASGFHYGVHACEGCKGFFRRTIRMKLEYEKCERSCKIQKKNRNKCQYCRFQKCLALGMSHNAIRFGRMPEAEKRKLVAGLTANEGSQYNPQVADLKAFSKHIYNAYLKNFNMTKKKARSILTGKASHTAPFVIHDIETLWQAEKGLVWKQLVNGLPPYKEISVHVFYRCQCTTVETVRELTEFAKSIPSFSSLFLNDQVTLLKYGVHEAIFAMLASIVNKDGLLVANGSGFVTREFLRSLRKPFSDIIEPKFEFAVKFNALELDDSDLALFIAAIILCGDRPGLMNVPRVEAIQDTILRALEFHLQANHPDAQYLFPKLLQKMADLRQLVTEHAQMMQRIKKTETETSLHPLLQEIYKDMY
# Sequence of Retinoic acid receptor RXR-alpha (Homo sapiens) (P19793 whole entry, looked up): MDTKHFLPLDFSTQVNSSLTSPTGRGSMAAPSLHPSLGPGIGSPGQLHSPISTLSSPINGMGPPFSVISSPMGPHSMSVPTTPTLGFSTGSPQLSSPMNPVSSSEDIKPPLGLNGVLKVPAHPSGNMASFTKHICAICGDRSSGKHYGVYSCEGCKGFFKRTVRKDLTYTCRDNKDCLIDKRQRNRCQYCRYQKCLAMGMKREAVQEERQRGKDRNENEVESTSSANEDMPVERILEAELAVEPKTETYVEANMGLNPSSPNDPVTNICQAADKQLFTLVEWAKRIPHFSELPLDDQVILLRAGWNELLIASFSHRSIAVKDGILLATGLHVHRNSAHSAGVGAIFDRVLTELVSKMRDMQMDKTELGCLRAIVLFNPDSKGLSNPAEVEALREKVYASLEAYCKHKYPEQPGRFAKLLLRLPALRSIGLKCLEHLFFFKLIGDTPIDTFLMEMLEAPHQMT
# Sequence of Nuclear receptor subfamily 1 group I member 2 (Rattus norvegicus) (Q9R1A7 whole entry, looked up): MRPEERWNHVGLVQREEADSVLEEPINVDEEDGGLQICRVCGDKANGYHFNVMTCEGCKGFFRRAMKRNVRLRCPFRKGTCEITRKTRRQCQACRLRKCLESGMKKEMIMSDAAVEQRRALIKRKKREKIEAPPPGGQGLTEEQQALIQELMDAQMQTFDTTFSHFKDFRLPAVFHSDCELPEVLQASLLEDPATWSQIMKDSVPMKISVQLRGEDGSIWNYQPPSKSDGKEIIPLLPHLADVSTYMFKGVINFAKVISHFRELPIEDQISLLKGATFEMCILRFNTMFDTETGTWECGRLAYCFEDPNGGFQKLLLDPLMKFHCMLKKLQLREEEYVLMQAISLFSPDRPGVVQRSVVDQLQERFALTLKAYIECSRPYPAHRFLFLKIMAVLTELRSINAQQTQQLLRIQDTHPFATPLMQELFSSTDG
# Sequence of Peroxisome proliferator-activated receptor alpha (Homo sapiens) (Q07869 whole entry, looked up): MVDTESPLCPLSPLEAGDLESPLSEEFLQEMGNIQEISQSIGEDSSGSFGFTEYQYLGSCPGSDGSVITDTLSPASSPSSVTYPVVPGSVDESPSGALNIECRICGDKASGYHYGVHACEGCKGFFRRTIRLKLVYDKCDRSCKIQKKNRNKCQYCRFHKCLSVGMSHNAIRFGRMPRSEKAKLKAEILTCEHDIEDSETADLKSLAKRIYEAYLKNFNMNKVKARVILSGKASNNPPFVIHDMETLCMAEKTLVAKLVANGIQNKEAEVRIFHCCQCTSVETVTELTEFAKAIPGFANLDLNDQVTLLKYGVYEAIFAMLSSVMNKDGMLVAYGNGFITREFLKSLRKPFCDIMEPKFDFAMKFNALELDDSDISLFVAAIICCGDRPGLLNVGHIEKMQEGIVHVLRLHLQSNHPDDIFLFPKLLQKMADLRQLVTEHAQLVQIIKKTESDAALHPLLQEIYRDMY
smiles,measurement,setting,value
O=c1ccc2c(O)c3ccoc3cc2o1,Potency,[1],inactive
same,outcome,[2],inactive
same,Potency,[3],inactive
same,Potency,[4],inactive
same,Potency,[5],inactive
same,Potency,[6],inactive
same,Potency,[7],inactive
CN(C)S(=O)(=O)c1ccc2c(c1)/C(=C/c1cc3c([nH]1)CCCC3)C(=O)N2,outcome,[8],inactive
same,outcome,[9],inactive
same,outcome,[10],inactive
same,Potency,[4],inactive
same,Potency,[5],inactive
same,Potency,[6],inactive
same,Potency,[7],inactive
CCCCC=O,activation,[11],1.59% (inactive)
same,Potency,[4],inactive
same,Potency,[5],inactive
same,Potency,[6],inactive
same,Potency,[7],inactive
NCCNC(=O)c1ncsc1-c1cccc(F)c1,outcome,[8],inactive
same,outcome,[9],inactive
same,outcome,[10],inactive
same,Potency,[4],inactive
same,Potency,[5],inactive
same,Potency,[6],inactive
same,Potency,[7],inactive
C[C@H]1O[C@H](OC2[C@@H](O)[C@@H](O)C(O)[C@H](O)[C@H]2O)[C@@H](N)C[C@@H]1N=C(N)C(=O)O (some centres undefined),Potency,[12],inactive
same,Potency,[13],inactive
same,activation,[14],-3.89% (inactive)
same,Potency,[15],inactive
same,Potency,[16],inactive
same,max response,[17],-16.5%
same,outcome,[18],inactive
same,outcome,[19],inactive
same,max response,[20],-7.18%
same,outcome,[21],inactive
same,Potency,[22],inactive
same,max response,[23],-6.74%
same,max response,[24],-1.33% (inactive)
same,activity change % (negative = inhibition),[25],1.51% (inactive)
same,Potency,[26],inactive
same,activation,[27],0.472% (inactive)
same,activation,[28],-0.0561% (inactive)
same,max response,[29],-0.85% (inactive)
same,Potency,[30],inactive
same,max response,[31],3.51% (inactive)
same,max response,[32],0.169% (inactive)
same,outcome,[33],inactive
same,Potency,[4],inactive
same,Potency,[5],inactive
same,Potency,[6],inactive
same,Potency,[7],inactive
same,max response,[34],-0.488% (inactive)
same,outcome,[35],inactive
